Measurements taken from PubChem BioAssay AID1053173 (Broad Institute, 2014).
In all, about 1,500 compounds went through this assay and about 390 (26%) were called active. How the calls were made is not given here. These entries were drawn from the full list. Potency and affinity values are given separately.

target: Histone-lysine N-methyltransferase NSD2 (Homo sapiens) (UniProt O96028); test: NSD2 methyltransferase inhibitors, dose response, biochemical, AlphaScreen, cherry-picked samples (AID 1053173); conditions: NSD2 H4 peptide methylation, 120 min; series mostly up to 10 µM
Sequence (O96028 whole entry, looked up): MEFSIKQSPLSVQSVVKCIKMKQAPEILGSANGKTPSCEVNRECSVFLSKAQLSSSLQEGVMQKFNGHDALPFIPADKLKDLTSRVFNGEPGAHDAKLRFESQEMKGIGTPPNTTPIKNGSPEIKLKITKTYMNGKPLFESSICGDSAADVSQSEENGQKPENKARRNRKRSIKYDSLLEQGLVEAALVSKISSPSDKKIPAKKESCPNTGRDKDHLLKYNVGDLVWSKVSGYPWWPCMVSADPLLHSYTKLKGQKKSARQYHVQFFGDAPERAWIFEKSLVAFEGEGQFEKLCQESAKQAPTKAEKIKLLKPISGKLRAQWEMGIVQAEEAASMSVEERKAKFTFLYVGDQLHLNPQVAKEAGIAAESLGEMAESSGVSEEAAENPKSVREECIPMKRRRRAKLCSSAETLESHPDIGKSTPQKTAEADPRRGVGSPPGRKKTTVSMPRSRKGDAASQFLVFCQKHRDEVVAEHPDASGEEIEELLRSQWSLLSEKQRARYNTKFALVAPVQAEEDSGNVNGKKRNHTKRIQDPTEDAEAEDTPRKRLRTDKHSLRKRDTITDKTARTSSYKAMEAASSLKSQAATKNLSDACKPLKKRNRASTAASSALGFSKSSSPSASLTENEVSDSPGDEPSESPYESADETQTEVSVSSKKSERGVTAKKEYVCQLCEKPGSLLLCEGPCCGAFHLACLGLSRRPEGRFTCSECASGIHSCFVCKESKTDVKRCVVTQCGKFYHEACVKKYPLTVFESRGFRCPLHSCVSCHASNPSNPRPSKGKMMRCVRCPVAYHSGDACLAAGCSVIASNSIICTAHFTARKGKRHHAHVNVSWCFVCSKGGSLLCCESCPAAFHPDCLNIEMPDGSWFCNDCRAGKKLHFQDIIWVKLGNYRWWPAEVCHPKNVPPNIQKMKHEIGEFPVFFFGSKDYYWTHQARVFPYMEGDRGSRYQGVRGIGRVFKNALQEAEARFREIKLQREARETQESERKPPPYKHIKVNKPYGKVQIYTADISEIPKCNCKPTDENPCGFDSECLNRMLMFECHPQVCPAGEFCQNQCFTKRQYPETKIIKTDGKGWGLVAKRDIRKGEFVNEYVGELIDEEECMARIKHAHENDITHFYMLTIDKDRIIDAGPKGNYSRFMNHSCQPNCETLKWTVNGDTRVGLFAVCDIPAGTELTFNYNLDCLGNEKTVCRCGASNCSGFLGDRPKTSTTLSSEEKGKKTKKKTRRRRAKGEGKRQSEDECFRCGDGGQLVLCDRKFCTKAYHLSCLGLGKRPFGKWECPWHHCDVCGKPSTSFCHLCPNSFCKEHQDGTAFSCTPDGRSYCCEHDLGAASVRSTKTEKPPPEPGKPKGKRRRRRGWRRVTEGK

outcome, inactive:
O=C1CN(C(=O)COC(=O)c2ccc([N+](=O)[O-])s2)c2ccccc2N1
CCN(CC)S(=O)(=O)c1ccc(N2CCN(C)CC2)c(NC(=O)Nc2ccccc2F)c1
Cc1ccc(S(=O)(=O)N2CCN(C(=O)C(F)(F)F)C2c2ccc(N(C)C)cc2)cc1 (stereo unspecified)
Cc1ccccc1CN1CCN(C(=O)c2ccco2)CC1
CC1Oc2ccc(C#N)cc2N(Cc2cccc(F)c2)C1=O (stereo unspecified)
C=CCN1CCN(C(c2cccc(OC)c2OC)c2nnnn2CCC(C)C)CC1 (stereo unspecified)
CC(=O)c1ccc(NC(=O)CC2Nc3cccc4cccc(c34)NC2=O)cc1 (stereo unspecified)
COCCCNC(=S)Nc1cccc2ncccc12
O=C1CCCC2=C1C(c1ccc(O)c(O)c1)c1c(ccc3ncccc13)N2 (stereo unspecified)
CN(CCc1ccccc1)C1CCCN(S(=O)(=O)N(C)C)C1 (stereo unspecified)
C/C(CC(=O)NCCCN1CCOCC1)=N\NC(=O)COc1ccc(Cl)cc1
O=C(COC(=O)c1ccc([N+](=O)[O-])o1)NC1CCS(=O)(=O)C1 (stereo unspecified)
Cc1cccc(NC(=O)c2ccc(NS(=O)(=O)c3cccc4cccnc34)cc2)c1
Cc1ccc(CSc2nnc(Nc3ccc(C)cc3)s2)cc1
CN(c1ccc(C(=O)O)cc1)S(=O)(=O)c1ccccc1
Cc1cc(C)c2c(c1)N[C@H](c1cccs1)[C@@H]1CCO[C@H]21
CC(NC(=O)c1cccc(Br)c1)c1ccccc1 (stereo unspecified)
CCN(CC)C(=O)COc1ccc2oc(C)c(C(=O)OC(C)C)c2c1
COc1ccc(C)cc1NC(=O)CCNC(=O)Cn1cnc2ccccc2c1=O
Cc1ccc(Cn2c(SCC(=O)NCC3CCCO3)nc3c2c(=O)n(C)c(=O)n3C)cc1 (stereo unspecified)
C/C(C=Nn1c(-c2ccc(F)cc2)n[nH]c1=S)=C/c1ccco1
Cc1ccc(C(=O)NC(=S)NNC(=O)c2ccccc2O)cc1
Cc1cc2ccccn2c1C(=O)c1ccc([N+](=O)[O-])o1
COc1ccc(S(=O)(=O)NCc2ccc3c(c2)OCO3)cc1OC
Cn1c(COc2ccc(Cl)cc2)nnc1SCC(=O)NC1CCCCC1
Cc1ccc(S(=O)(=O)N2CCCC(N3CCOCC3)C2)cc1Cl (stereo unspecified)
O=C(OCC(=O)N1CCOCC1)c1ccc(Br)cc1
O=C(c1cc(-c2ccc(Cl)cc2)n(-c2ccc(Cl)cc2)n1)N1CCOCC1
O=C(NCCC(=O)N1CCc2ccccc21)c1ccco1
O=C1CC(C(=O)N2CCc3ccccc32)CN1c1ccccc1 (stereo unspecified)
C=CCn1c(SCc2ccc3c(c2)OCO3)nc2scc(-c3ccco3)c2c1=O
Cc1cccc(OCC(=O)Nc2ncn[nH]2)c1C
N#Cc1ccc(OCC(=O)NCCCn2ccnc2)cc1
Cc1cc(OCCn2nc(C(=O)O)c3ccccc3c2=O)ccc1C(C)C
COCCCNC(=O)COc1ccc(Cl)c(C)c1
COCCNc1nc(-c2ccccc2)nc2ccccc12
CC(=O)c1ccc(NC(=S)NCCc2cccc(Cl)c2)cc1
COCCNC(=O)CN(C(=O)CCC(=O)Nc1nccs1)c1ccc2c(c1)OCO2
CCOC(=O)c1cc(NC(=O)CN2CCCC2)cc(C(=O)OCC)c1
O=C(Cn1cnc2c(cnn2-c2ccccc2)c1=O)OCc1ccccc1
CN(C)S(=O)(=O)c1ccc(Cl)c(C(=O)OCC(=O)c2ccco2)c1
COc1ccc(CN(C(=O)c2cccc(OC)c2)C2CCS(=O)(=O)C2)cc1 (stereo unspecified)
CN(C(=O)CN1C(=O)S/C(=C\c2ccccc2F)C1=O)C1CCS(=O)(=O)C1 (stereo unspecified)
COC(=O)c1nc(NC(=O)c2ccccc2)n[nH]1
Cc1ccc(C)c(NC(=S)Nc2cccc3cnccc23)c1
O=C(Nc1cc(Cl)ccc1-n1cncn1)c1cccs1
COc1ccc(C(C(=O)NC(C)(C)C)N(C(=O)CCC(=O)Nc2cc(C)on2)c2ccccc2F)cc1 (stereo unspecified)
COc1cccc(/C=C2\N=C(SC)SC2=O)c1OC
Cc1c(C(=O)N2CCN(c3ccc(F)cc3)CC2)sc2ncnc(N3CCN(c4ccccn4)CC3)c12
COC(=O)c1ccc(Cn2cnc3c(sc4nc(N5CCOCC5)c5c(c43)CCCC5)c2=O)o1
CC(C)c1nc2oc3c(NCC4CCCO4)ncnc3c2c2c1COC(C)(C)C2 (stereo unspecified)
CCO/C=C/C(=O)N(C)CCC#N
CCN(CC)C(=O)CSc1nc2ccccc2c(=O)n1CCC(=O)NCc1ccc(F)cc1
COc1cc(NC(=O)CCn2c(=O)oc3ccccc32)cc(OC)c1OC
Cc1[nH][nH]c(=O)c1C(c1ccc(-c2cccc(C(=O)O)c2)o1)c1c(C)[nH][nH]c1=O
Cc1[nH][nH]c(=O)c1C(c1ccc(-c2ccc(F)cc2)o1)c1c(C)[nH][nH]c1=O
O=C(CC1SC2=NCCN2C1=O)Nc1ccccc1 (stereo unspecified)
Cc1ccc(OCCCC(=O)Nc2ccccc2C(F)(F)F)cc1
Cc1cccc(C)c1OCC(O)CNS(=O)(=O)c1ccccc1C(=O)N1CCCCC1 (stereo unspecified)
Cc1ccc(-n2nc3c(=O)n(CC(=O)NCc4ccccc4)nc(C)c3c2C)cc1
Fc1ccc(C2CCNCC2COc2ccc3c(c2)OCO3)cc1 (stereo unspecified)
CN(C)Cc1cc(O)c(CN(C)C)cc1O
Cc1ccc(S(=O)(=O)N2CCOCC2)cc1NC(=O)CSc1ccccn1
COc1cc2[nH]c(Cl)c([N+](=O)[O-])c2cc1OC
O=C(Nc1cccc(O)c1)c1ccc(Br)cc1
COc1cc(/C=C/c2nc3ccccc3c(=O)[nH]2)cc(Cl)c1O
CC(=O)Nc1cccc(C(=O)OCc2ccccc2)c1
Nc1nc(=S)c2ncn(C3OC(CO)C(O)C3O)c2[nH]1 (stereo unspecified)
O=C(/C=C/c1ccc(-c2ccccc2)cc1)NCc1cccnc1
CC(C)(C)CC(=O)Nc1nnc(SCC(=O)NCc2cccs2)s1
C=CCn1c(=NC(=O)c2ccc(S(=O)(=O)N3CCCC3)cc2)sc2cc(NC(C)=O)ccc21
